For 40 compounds, inhibition results are on record in PubChem BioAssay.

What is called inhibition is the drop in the measured response relative to a control, in per cent.

Unmarked numbers belong to inactive results. The source made the active and inactive calls.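 How the source made its calls: active means mean inhibition over 43.08%, the solvent-only control mean plus 3 SD; inactive means the rest.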 Square brackets hold non-standard residues; d marks the D form. Peptide text beside a SMILES is read from it. NMeY = CN[C@@H](Cc1ccc(O)cc1)C(=O)O; NMeF = CN[C@@H](Cc1ccccc1)C(=O)O; 2Abz = Nc1ccccc1C(=O)O

Nuclear receptor coactivator 3 (Homo sapiens), sequence (Q9Y6Q9 whole entry, looked up, the tested form may be a part): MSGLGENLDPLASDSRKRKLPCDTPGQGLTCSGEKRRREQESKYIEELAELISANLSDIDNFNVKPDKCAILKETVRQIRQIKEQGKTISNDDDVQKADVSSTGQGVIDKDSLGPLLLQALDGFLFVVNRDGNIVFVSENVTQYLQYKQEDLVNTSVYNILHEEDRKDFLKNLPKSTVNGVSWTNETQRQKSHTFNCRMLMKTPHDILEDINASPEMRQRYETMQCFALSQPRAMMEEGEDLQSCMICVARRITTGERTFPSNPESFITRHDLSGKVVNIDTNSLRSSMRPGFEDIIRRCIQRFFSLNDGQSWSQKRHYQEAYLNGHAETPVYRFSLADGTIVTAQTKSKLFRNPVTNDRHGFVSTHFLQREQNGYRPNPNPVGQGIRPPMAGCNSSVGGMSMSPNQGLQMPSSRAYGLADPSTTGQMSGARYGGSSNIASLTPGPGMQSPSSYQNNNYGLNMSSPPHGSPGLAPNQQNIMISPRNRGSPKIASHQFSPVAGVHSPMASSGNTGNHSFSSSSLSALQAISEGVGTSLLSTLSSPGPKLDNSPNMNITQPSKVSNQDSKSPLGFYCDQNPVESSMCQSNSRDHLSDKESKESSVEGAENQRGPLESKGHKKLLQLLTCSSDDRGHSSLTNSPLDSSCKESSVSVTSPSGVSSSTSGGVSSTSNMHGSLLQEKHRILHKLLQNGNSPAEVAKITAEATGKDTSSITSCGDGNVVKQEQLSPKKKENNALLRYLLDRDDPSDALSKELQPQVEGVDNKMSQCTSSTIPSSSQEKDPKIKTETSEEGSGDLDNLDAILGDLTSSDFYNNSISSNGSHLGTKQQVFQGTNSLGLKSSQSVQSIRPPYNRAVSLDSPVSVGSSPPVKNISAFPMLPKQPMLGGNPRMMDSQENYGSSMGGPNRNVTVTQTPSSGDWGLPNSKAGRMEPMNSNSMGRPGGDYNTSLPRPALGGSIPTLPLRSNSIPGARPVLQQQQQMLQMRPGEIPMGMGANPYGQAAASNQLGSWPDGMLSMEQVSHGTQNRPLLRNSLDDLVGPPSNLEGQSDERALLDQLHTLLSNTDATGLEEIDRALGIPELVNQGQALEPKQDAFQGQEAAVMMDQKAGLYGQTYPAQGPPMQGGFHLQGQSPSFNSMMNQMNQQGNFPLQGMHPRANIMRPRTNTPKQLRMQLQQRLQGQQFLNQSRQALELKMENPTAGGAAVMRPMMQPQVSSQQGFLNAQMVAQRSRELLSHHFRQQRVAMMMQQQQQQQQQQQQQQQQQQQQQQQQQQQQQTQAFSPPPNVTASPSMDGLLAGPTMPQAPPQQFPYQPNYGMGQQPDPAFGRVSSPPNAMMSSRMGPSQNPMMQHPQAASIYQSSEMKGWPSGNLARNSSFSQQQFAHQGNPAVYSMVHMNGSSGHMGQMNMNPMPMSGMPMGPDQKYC

This experiment addresses Nuclear receptor coactivator 3 (Homo sapiens) (UniProt Q9Y6Q9). In words: NCOA3 GAL4-fusion reporter inhibition – cell-based, luminescence, quadruplicate, confirmation (AID 588792).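 Further: 0% = DMSO treated cells and 100% = gossypol at 36 µM.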 To be noted: HEK293 GAL4-SRC3 luciferase reporter, at 3.6 µM, hits give high values. In general terms: A reporter such as luciferase makes a cellular process visible.
Regarding `O=c1[nH]c(=O)n([C@H]2C[C@H](O)[C@@H](CO)O2)cc1Br`, the inhibition was 14.7%.

In the case of `Cc1ccc(S(=O)(=O)NCc2ccc(C(=O)N3CCN(c4ccc([N+](=O)[O-])cc4)CC3)cc2)cc1`, the inhibition was 17%. `O=C(CCl)NC1CCCc2ccccc21` (stereo not given): the inhibition was 1.81%. Take `Cc1cccc(N2CCN(C(=O)C3CCN(c4ncnc5c4nc4n5CCCCC4)CC3)CC2)c1C`: the inhibition was -4.11%.

In the case of `c1ccc(CN2CCN(c3ncnc4c3[nH]c3ccccc34)CC2)cc1`, the inhibition is 8.1%. Take `COc1ccc2c(=O)c3c(=O)n(CCc4ccccc4)c(C(C)C)nc3oc2c1`: the inhibition was 4.29%. On to `O=c1cc(CNc2cc(C(F)(F)F)cc(C(F)(F)F)c2)nc2sccn12`, for which the inhibition was 4.27%. Consider `COc1cccc(CNCCO)c1OCc1ccccc1`, for which the inhibition was -2.38%. As for `COc1ccc(CNC(=O)[C@H](Cc2ccccc2)NC(=O)C2CCN(C(=O)[C@H](C)N)CC2)cc1`, the figure is 12.2%; as for `Clc1ccc(-c2noc(CSc3nnc(-c4ccncc4)n3-c3ccccc3)n2)cc1`, 8.46%; as for `CCOc1ccc(/C=C/C(O)=C2/C(=O)NC3(C)CC2c2ccccc2O3)cc1OC` (stereo not given), 25.5%. Regarding `CC(C(=O)N1c2ccccc2Sc2ccccc21)n1nnc(-c2cccs2)n1` (stereo not given), the inhibition is 2.33%. As to `CCN(CC)C(=O)c1[nH]cnc1C(=O)N[C@@H](CCCCNC(=O)OC(C)(C)C)C(=O)OC(C)(C)C`, the inhibition was 3.8%.

`Cc1cccc(Oc2sc(C(=O)c3ccccc3)c(N)c2C#N)c1`: the inhibition was 34.8%. As for `COc1cccc(/C=C/C(=O)OCC(=O)N2CCCC2)c1OC`, the figure is -12.6%. The value for `COc1cccc(/C=N/NC(=O)CNC(=O)C(c2ccccc2)c2ccccc2)c1O` was 17.2%; that for `CC(=O)c1c(C)[nH]c(C(=O)OCC(=O)Nc2ccc(C)cc2[N+](=O)[O-])c1C` was 32.4%; that for `Nc1nc(CCl)nc(N(c2ccccc2)c2ccccc2)n1` was 18.4%. As for `C#CCOCCOCCOCCNc1nc(N2CCN(C(=O)Cn3cc(CCCN=C(N)N)nn3)CC2)nc(N2CCN(C(=O)[C@H](C)n3cc(CCCN=C(N)N)nn3)CC2)n1`, the figure is 3.42%; as for `Cc1ccc(-c2nc(CS(=O)CC(=O)NCCCN3CCN(Cc4ccccc4)CC3)c(C)o2)cc1` (stereo not given), 20.1%. As for `CCN(CC)c1ccc(/C=N/NC(=O)c2cnccn2)c(O)c1`, the inhibition was 45.2% (active).

With `O=C(Nc1sc2c(c1C(=O)O)CCCC2)c1ccc(Cl)cc1`, the inhibition was 30.9%. For `Cc1nc(Nc2nc(CSc3nc4ccccc4[nH]3)cc(=O)[nH]2)nc2ccccc12`, the inhibition was -5.42%. Consider `Cc1cc(C)n(-c2ccc(C(=O)Nc3cccc(S(=O)(=O)N(C)C)c3)cc2)n1`, for which the inhibition is -2.01%. As for `CCCC(=O)NC(c1ccc2c(c1)OCO2)c1cc(Cl)c2cccnc2c1O` (stereo not given), the figure is 40.7%. In the case of `CC(C)C[C@@H]1NC(=O)[C@H](Cc2ccccc2)N(C)C(=O)[C@H](C)NC(=O)c2ccccc2NC(=O)[C@H](Cc2ccc(O)cc2)N(C)C1=O` (cyclo([2Abz]A[NMeF]L[NMeY])), the inhibition was 18.1%.

For the compound `CCn1cc(C(=O)NCc2ccco2)c(=O)c2cc(S(=O)(=O)N3CCCCCC3)ccc21`, the inhibition was 20%. As for `COc1ccc(/C=C(\C#N)C(=O)OCC(=O)N(C)C2CCS(=O)(=O)C2)cc1` (stereo not given), the figure is -1.8%. The value for `CC1CCCC=CC2CC(OC(=O)CN(C)C)CC2C(O)C=CC(=O)O1` (stereo not given) was 65.1% (active); that for `COc1ccc(OC)c(N/C=C/C(=O)c2ccccc2)c1` was 44.8% (active).

Regarding `O=C(Nc1cccc2ccccc12)OC1C=CS(=O)(=O)C1` (stereo not given), the inhibition is 25.6%. For the compound `CC(=O)Nc1ccc(NC(=O)c2ccc(N(Cc3ccccc3C)S(C)(=O)=O)cc2)cc1`, the inhibition was -0.29%. Take `Cc1cc(NC2CCCCC2)nc(NCc2ccccc2)n1`: the inhibition is 18.8%. As for `Cc1ccc(Cl)cc1N(Cc1ccc(C(=O)NCc2cccnc2)cc1)S(=O)(=O)c1ccccc1`, the inhibition is 9.61%. The value for `Cc1ccccc1-n1nnnc1Sc1nnnn1-c1ccccc1` was 7%; that for `Cn1nc(C(C)(C)C)cc1C(=O)NCc1ccc(N2CCCC2=O)cc1` was 10.7%; that for `CC(=O)Nc1cccc(C(=O)/C=C/c2ccc(F)cc2)c1` was 1.7%. As for `Cc1ccc(S(=O)(=O)NCCC(=O)Nc2ccncc2)cc1C`, the figure is -1.9%. The value for `Nc1ccccc1-c1ccc([N+](=O)[O-])cc1` was 5.58%; that for `COc1ccccc1NS(=O)(=O)c1cc(NC(=O)c2ccc(Cl)nc2)ccc1Cl` was 9.43%.
